TRHR enhancer = TRH receptor (human) allosteric enhancement | P34981 | TRHR cells, fluo-8 calcium fluorescence, EC20 TRH enhancement | enhancement, % at 2 µM | 360,000 tested, 0.66% active | AID 493056; in the data active = enhancement above about 30%
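Enhancer read-out: after compound pinning and an initial kinetic agonist-mode read, an EC20 of TRH (10 nM final) was injected and fluo-8 calcium signal (Ex 480/Em 530) followed at 1 s/cycle for 100 cycles in TRHR-expressing cells.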
D1 ag = activates the human D1 dopamine receptor; P21728; HEK293 T-REx D1 cells, calcium flux, agonist mode; activation, % at 2 µM; 360,000 tested, 1% active; AID 504660
Target sequence (P21728 whole entry, looked up): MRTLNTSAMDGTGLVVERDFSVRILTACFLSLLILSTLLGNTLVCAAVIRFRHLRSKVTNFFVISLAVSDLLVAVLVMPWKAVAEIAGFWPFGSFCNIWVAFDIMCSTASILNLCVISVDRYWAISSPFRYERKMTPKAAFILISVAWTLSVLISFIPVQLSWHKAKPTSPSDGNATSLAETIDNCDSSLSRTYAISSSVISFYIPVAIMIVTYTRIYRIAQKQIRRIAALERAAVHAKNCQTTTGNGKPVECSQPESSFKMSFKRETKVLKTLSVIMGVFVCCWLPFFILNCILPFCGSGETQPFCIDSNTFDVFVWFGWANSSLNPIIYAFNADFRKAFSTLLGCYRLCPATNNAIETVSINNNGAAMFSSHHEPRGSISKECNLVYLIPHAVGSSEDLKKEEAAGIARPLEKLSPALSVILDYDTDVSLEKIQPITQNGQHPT
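Tetracycline-induced HEK293 TREx D1 cells, force-coupled to calcium signalling, were dye-loaded with a no-wash calcium kit. Compound was pin-added after a 10 s baseline. Fluorescence was read kinetically at 1 cycle/s for 180 s, with calcium rises flagged as agonism.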
D1 antag = human D1 dopamine receptor antagonism; P21728; HEK293 TREx D1 cells, calcium flux, dopamine EC80; stronger effect = lower value; activity change, negative = inhibition, % at 10 µM; 360,000 tested, 3.2% active; AID 504652; in the data active = activity change below about -30%
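Allosteric or orthosteric antagonism assessed as attenuation of the calcium response to EC80 dopamine, added 180 s after compound, in induced HEK293 Trex D1 cells loaded with no-wash calcium dye.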
D1 PAM = potentiators of human D1 dopamine receptor; potentiation, % at 10 µM; AID 504651; 360,000 tested, 0.036% active; P21728; HEK293 TREx D1 cells, calcium flux, dopamine EC20 potentiation; in the data active = potentiation above about 30%
TRHR ag = TRH receptor (human) agonism. P34981. TRHR cells, calcium flux fluo-8, FDSS agonist mode. activation, % at 2 µM. 360,000 tested, 0.18% active. AID 493084
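In this calcium-flux screen, cells bearing human TRHR are dye-loaded with fluo-8, baselined for 10 cycles, then exposed to library compounds; positive kinetic calcium responses during the agonist phase mark hits, with TRH as control.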
Of the large screens only hits and unclear results are named; the others gave an inactive call; ! = not active in a repeat. Hits are enriched below; roughly 4.7% of the tested compounds scored in any of these assays. Cut-off read from the data, not from the text of the source, unless noted: active = activation above about 30%; inactive = the rest.

CC(=O)N1CCc2c(sc3c2c(=O)n(-c2ccccc2C)c(=O)n3CC(=O)Nc2ccccc2)C1	TRHR enhancer 48
Cc1ccc(Cl)cc1N1CCN(C(=O)COc2cc(=O)n(C)c3ccccc23)CC1	none
COc1ccccc1C(=O)NCCC(=O)NCCC12CC3CC(CC(C3)C1)C2	D1 antag -31
CCN(CC)S(=O)(=O)c1cc(C)ccc1SC	D1 antag -38.0
Cc1noc(C)c1C(=O)OCC(=O)c1cc(C)n(Cc2ccccc2Cl)c1C	D1 antag -38
O=C1/C(=C/c2ccc(N3CCCC3)cc2)NC(=S)N1C1CC1	D1 ag 204.7, TRHR ag 91.4
O=c1c(O)c(-c2ccc(O)c(O)c2)oc2cc(O)cc(O)c12	TRHR enhancer 63
O=C(Nc1c[nH]c(=O)[nH]c1=O)c1ccccc1Cl	TRHR enhancer 30.4
Cc1cc(NC(=O)CCC(=O)N(Cc2ccco2)C(C(=O)NC2CCCCC2)c2cccs2)no1 (stereo not drawn)	none
CN(CC(=O)Nc1ccc(OC(F)(F)F)cc1)C1CCCCC1	none
Cc1oc(-c2ccccc2Cl)nc1CN1CCCCC1c1cccnc1 (stereo not drawn)	D1 antag -32
CC(NC(=O)C(=O)NCCN1CCN(C(=O)c2ccccc2Br)CC1)c1ccccc1 (stereo not drawn)	none
O=S(=O)(NCC(c1ccco1)N1CCN(c2ccccc2)CC1)c1ccc(F)cc1 (stereo not drawn)	D1 antag -30
COc1cccc(C(=O)Nc2cccc(C(=O)OCc3cc(=O)n4c5c(sc4n3)CCCC5)c2)c1	none
COc1cccc(/C=N/NC(=S)NCCc2ccccc2)c1OC	none
Cc1ccc(NC(=O)CN(C)S(=O)(=O)c2ccc3c(c2)n(C)c(=O)c(=O)n3C)cc1C	none
Cn1c(C(=O)Nc2ccc(Cl)cc2)cc2cc(Cl)ccc21	TRHR enhancer 32.5
COc1cc(/C=C2\SC(=S)N(NC(=O)c3ccc(O)cc3)C2=O)ccc1O	D1 ag 124.2, TRHR ag 47.6
COc1ccc(C(=O)NCCS(=O)(=O)NCc2ccc(F)cc2)cc1	D1 antag -31.4
Oc1ccc(C[C@H]2CNCCN2CCc2cc(C(F)(F)F)cc(C(F)(F)F)c2)cc1	none
Cc1nc2ccc([N+](=O)[O-])cc2c(=O)n1Cc1ccc([N+](=O)[O-])cc1	D1 antag -61.8
O=C(CN1C(=O)NC2(CCCCC2)C1=O)Nc1ccc(F)cc1	none
CC(C)NC(=O)C1CCCN(S(=O)(=O)c2cccc3nonc23)C1 (stereo not drawn)	none
N#CC1=C(N)OC2=C(CCC/C2=C/c2ccoc2)C1c1ccoc1 (stereo not drawn)	none
C=C(C)Cn1c(SCC(=O)N/N=C/c2ccccc2)nc2ccccc2c1=O	none
NC(=O)NC(Cc1ccccc1)c1ccccc1 (stereo not drawn)	none
O=c1cc(Nc2ccc3c(c2)OCCO3)[nH]c(=O)n1C1CCCCC1	none
OCCCc1nc2n(n1)C(c1cccs1)C=C(c1ccc(Br)cc1)N2 (stereo not drawn)	D1 ag 40, TRHR ag 45
CCc1ccc(/C=N/NC(=O)c2nnn(-c3nonc3N)c2C(C)C)cc1	TRHR enhancer 41, D1 ag 142
Cc1ccc(CNc2ccc3c(c2)ncn3C)cc1	none
Cc1nc2c(-c3ccccc3)c(C)nn2c(C)c1CCC(=O)NCc1cccc(Cl)c1	none
COC(=O)c1ccc(NC(=O)c2c(-c3ccccc3)c(-c3ccccc3)nn(C)c2=O)cc1	none
COc1ccc2c(CNCCc3cccs3)c(C(=O)O)n(Cc3ccccc3C)c2c1	none
CC1CCCC(NCC(O)COC(c2ccc(F)cc2)c2ccc(F)cc2)C1C (stereo not drawn)	D1 ag 62.6
CCC1Oc2ccccc2N(CC(=O)NCCCN2CCN(c3ccc(OC)cc3)CC2)C1=O (stereo not drawn)	D1 antag -90.0
O=C1S/C(=C/c2ccc(N3CCOCC3)o2)C(=O)N1Cc1c(F)cccc1Cl	D1 ag 129.1 (no result: D1 antag)
CC(=O)N1CCN(c2nc3c(F)cc(F)cc3s2)CC1	none (no result: D1 antag)
O=[N+]([O-])c1ccccc1S(=O)(=O)N1CCN(S(=O)(=O)c2ccc3c(c2)OCCO3)CC1	D1 antag -31
COC(=O)c1ccc(Nc2ncnc3c2cnn3-c2cccc(C)c2)cc1	D1 antag -37.9
Cc1ccc(C)c(NC(=O)Cn2c(=O)n(Cc3ccco3)c(=O)c3ccc(C(=O)NC4CCCC4)cc32)c1	none
COc1ccccc1NS(=O)(=O)c1cc([N+](=O)[O-])ccc1N/N=C/c1sc(N2CCOCC2)nc1-c1ccccc1	D1 ag 33
C=CCc1cc(Cl)ccc1OCCNCCN1CCOCC1	D1 antag -87.1
O=C(NCCN1CCN(c2cccc(Cl)c2)CC1)c1ccc(CSc2nc3ccncc3[nH]2)cc1	D1 antag -48
Cc1ccc2c(c1)C(c1ccccc1)N(C(=O)COc1ccc(Cl)cc1Cl)CC(=O)N2 (stereo not drawn)	none
NS(=O)(=O)c1cccc(NC(=O)COC(=O)CC2CC3CCC2C3)c1 (stereo not drawn)	none
COc1ccc(CNCCSc2nnnn2-c2ccccc2)cc1	none
Cc1ccc(Cn2c(CO)cnc2SCC(=O)NCc2ccccc2Cl)cc1	none
CC(=O)NC(Cc1ccc(F)cc1)C(=O)NC1CCN(S(=O)(=O)c2ccccc2)CC1 (stereo not drawn)	none
CCC(C)(C)c1ccc(OCCCC[n+]2cccc(C)c2C)c(C(C)(C)CC)c1	D1 ag 145.7
CCn1cc(C(=O)NCCc2ccc(OC)cc2)c(=O)c2ccc(C)nc21	none
CC(C)C[C@H]1C(=O)N2CCC[C@H]2[C@]2(O)O[C@](NC(=O)[C@@H]3C=C4c5cccc6[nH]c(Br)c(c56)CC4N(C)C3)(C(C)C)C(=O)N12 (stereo partly drawn)	D1 antag -42
CN1CCN(c2ccc(NC(=O)COc3ccc4ccccc4c3)cc2)CC1	D1 antag -39
CCOC(=O)c1c(C)[nH]c(C)c1S(=O)(=O)N(C)CC(=O)Nc1cccc(Cl)c1C	none
N#C/C(=C/c1ccc(O)cc1)c1nc(-c2ccc(-c3ccccc3)cc2)cs1	TRHR enhancer 43.3
O=C(N/N=C/c1ccco1)c1cc(-c2ccc(Cl)s2)[nH]n1	D1 antag -43
O/N=C/c1ccc(OCc2ccccc2)c(Br)c1	D1 antag -33.5
O=C(CCCN1C(=O)c2ccccc2C1=O)Nc1ccc(Br)cn1	none
O=C1NC(c2cccc(Cl)c2)Oc2ccccc21 (stereo not drawn)	TRHR enhancer 31.9
O=[N+]([O-])c1ccc(N/N=C/c2c[nH]c3ccccc23)cc1	D1 ag 81, TRHR ag 32
CC(C)c1ccc(N2C(=O)C3C4C=CC(CC4)C3C2=O)cc1 (stereo not drawn)	none
O=C(Nc1ccc(Cl)cc1)Nc1csc([N+](=O)[O-])c1	D1 antag -45
CC(=O)c1cccc(Nc2cc(C)nc3ccc(C)cc23)c1	D1 antag -40
C[C@H](NC(=O)c1nc[nH]c1C(=O)NCc1ccccc1)c1ccccc1	D1 antag -41
O=S(=O)(Nc1ccc(-c2csc(-c3ccccc3)n2)cc1)c1ccc(F)cc1	none
